Measurements: article PMC8222333, “AsCas12a ultra nuclease facilitates the rapid generation of therapeutic cell medicines”
Substitutions are numbered along the chain they refer to.

B1: TCTC (dsDNA)
DNA 1: GCTATCTAGTGCTCAGTACGCACTGTCTCAGGAAACTTCTGGCAGGACCAGGTCATGAGATCGGAAGAGCACACGTCTGAACTCCAGTCA
DNA 2: TGACTGGAGTTCAGACGTGTGCTCTTCCGATCTCATGACCTGGTCCTGCCAGAAGTTTCCTGAGACAGTGCGTACTGAGCACTAGATAGC
RNA: AAUUUCUACUCUUGUAGAUAGGAAACUUCUGGCAGGACC
B2: TCTG (dsDNA)
DNA 1: B1 DNA 1 with C29G
DNA 2: B1 DNA 2 with G62C
RNA: B1 RNA
B3: TGTA (dsDNA)
DNA 1: B1 DNA 1 with C27G, C29A
DNA 2: B1 DNA 2 with G62T, G64C
RNA: B1 RNA
B4: TGTC (dsDNA)
DNA 1: B1 DNA 1 with C27G
DNA 2: B1 DNA 2 with G64C
RNA: B1 RNA
B5: TTAA (dsDNA)
DNA 1: B1 DNA 1 with C27T, T28A, C29A
DNA 2: B1 DNA 2 with G62T, A63T, G64A
RNA: B1 RNA
B6: TTAC (dsDNA)
DNA 1: B1 DNA 1 with C27T, T28A
DNA 2: B1 DNA 2 with A63T, G64A
RNA: B1 RNA
B7: TTCA (dsDNA)
DNA 1: B1 DNA 1 with C27T, T28C, C29A
DNA 2: B1 DNA 2 with G62T, A63G, G64A
RNA: B1 RNA
B8: TTCC (dsDNA)
DNA 1: B1 DNA 1 with C27T, T28C
DNA 2: B1 DNA 2 with A63G, G64A
RNA: B1 RNA
B9: TTCT (dsDNA)
DNA 1: B1 DNA 1 with C27T, T28C, C29T
DNA 2: B1 DNA 2 with G62A, A63G, G64A
RNA: B1 RNA
B10: TTGA (dsDNA)
DNA 1: B1 DNA 1 with C27T, T28G, C29A
DNA 2: B1 DNA 2 with G62T, A63C, G64A
RNA: B1 RNA
B11: TTGC (dsDNA)
DNA 1: B1 DNA 1 with C27T, T28G
DNA 2: B1 DNA 2 with A63C, G64A
RNA: B1 RNA
B12: TTTC (dsDNA)
DNA 1: B1 DNA 1 with C27T
DNA 2: B1 DNA 2 with G64A
RNA: B1 RNA
B13: TTTG (dsDNA)
DNA 1: B1 DNA 1 with C27T, C29G
DNA 2: B1 DNA 2 with G62C, G64A
RNA: B1 RNA

Columns and labels:
[1] = target: dAsCas12a WT (Acidaminococcus sp., UniProt U2UMQ6 1-1307, D908A;E993A;D1235A); assay: Spec-seq (native PAGE EMSA with sequencing of bound and unbound); 25 mM Tris-HCl pH 7.4, 150 mM KCl, 5 mM MgCl2, 10% glycerol, 1 mM DTT, 40 ng/uL salmon sperm DNA; 400 nM Cas12a, 480 nM crRNA, 50 nM library, 37 C 1 h; native P; high values mean tight binding
[2] = target: dAsCas12a Ultra (Acidaminococcus sp., UniProt U2UMQ6 1-1307, M537R;F870L;D908A;E993A;D1235A); assay: Spec-seq (native PAGE EMSA with sequencing of bound and unbound); 25 mM Tris-HCl pH 7.4, 150 mM KCl, 5 mM MgCl2, 10% glycerol, 1 mM DTT, 40 ng/uL salmon sperm DNA; 400 nM Cas12a, 480 nM crRNA, 50 nM library, 37 C 1 h; native PAGE at room temperature; high values mean tight binding; settings: protein: recombinant
[3] = target: dAsCas12a E174R (Acidaminococcus sp., UniProt U2UMQ6 1-1307, E174R;D908A;E993A;D1235A); assay: as above; settings: protein: recombinant;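 also: relative affinity from the bound to unbound sequence frequency ratio in Spec-seq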
[4] = target: dAsCas12a S542R (Acidaminococcus sp., UniProt U2UMQ6 1-1307, S542R;D908A;E993A;D1235A); assay: as above; settings: protein: recombinant;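 also: relative affinity from the bound to unbound sequence frequency ratio in Spec-seq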
[5] = target: dAsCas12a K548R (Acidaminococcus sp., UniProt U2UMQ6 1-1307, K548R;D908A;E993A;D1235A); assay: as above; settings: protein: recombinant
[6] = target: d-enCas12a (Acidaminococcus sp., UniProt U2UMQ6 1-1307, E174R;S542R;K548R;D908A;E993A;D1235A); assay: as above; settings: protein: recombinant
[7] = target: d-enCas12a-Ultra (Acidaminococcus sp., UniProt U2UMQ6 1-1307, E174R;S542R;K548R;M537R;F870L;D908A;E993A;D1235A); assay: as above; settings: protein: recombinant;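 also: relative affinity from the bound to unbound sequence frequency ratio in Spec-seq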

Binder	binding signal [1] [lnKA]	binding signal [2] [lnKA]	binding signal [3] [lnKA]	binding signal [4] [lnKA]	binding signal [5] [lnKA]	binding signal [6] [lnKA]	binding signal [7] [lnKA]
B1	-5.94	-3.61	-3.18	-4.47	-8.65	-3.15	-0.761
B2	-6.99	-4.53	-4.57	-5.38	–	-4.86	-1.79
B3	-7.99	-6.4	-6.64	-6.54	-7.23	-0.876	-0.296
B4	-8.93	-7.57	-7.56	-7.52	-6.58	-0.999	-0.323
B5	-8.61	-7.33	-7.28	-6.82	-8.66	-3.79	-1.68
B6	-8.99	-7.13	-6.79	-6.51	-8.18	-1.59	-0.507
B7	-7.22	-4.73	-3.99	-1.85	-6.86	-0.506	-0.166
B8	-7.28	-4.81	-4.78	-1.16	-6.53	-0.274	-0.0946
B9	-8.65	-6.53	-6.23	-3.26	-8.32	-0.829	-0.251
B10	-8.14	-6.6	-7.49	-6.46	-8.53	-4.32	-2.04
B11	-8.28	-6.02	-6.51	-6.74	-7.43	-2.75	-0.707
B12	0.0688	-0.0656	-0.339	-0.143	0.462	0.00167	0.033
B13	-1.4	-0.474	-0.628	-0.333	-0.458	-0.151	-0.067
